# Measured values reported in ChEMBL document CHEMBL4513216, “Probing the Open Global Health Chemical Diversity Library for Multistage-Active Starting Points for Next-Generation Antimalarials” (ACS Infect Dis, 2020).
# In all, about 69,000 compounds went through this assay and about 8,600 (12%) showed an effect of 50% or more. The entries come from a sample that favours strong results as a whole.
# Test system: Plasmodium berghei
# Assay: Screen against P. berghei liver stage (PbLuc), transformed with Luciferase, at 10uM
# Assay type: functional, HepG2
# Settings: tested at 10 uM
row,SMILES,INHIBITION [%]
1,O=C(c1ccc(S(=O)(=O)N2CCNCC2)cc1)N1CCCC(O)C1 (stereo not given),13.3
2,C1CC(NCc2nnc(C3CC3)o2)CN(Cc2noc(C3CC3)n2)C1 (stereo not given),-19.9
3,Cc1ccc(C(=O)N2CCCC(N(C)C(=O)OC(C)(C)C)C2)o1 (stereo not given),37.8
4,Cc1nc(C)n(C2CCCN(C(=O)c3csc(C(C)C)n3)C2)n1 (stereo not given),40.3
5,O=C(NC1CCC1)[C@H]1C[C@H]2CN(CC3CC3)C[C@@H]1O2,65.3
6,Cc1ccc(C(=O)N2CCC3(CCCCC3)C2)c(=O)[nH]1,21.7
7,CCOc1cccc(C(=O)N2CCC(c3n[nH]c(C4CC4)n3)CC2)c1,11.2
8,CCc1ccccc1C(=O)N1CCCC1CC(=O)c1cnn(C)c1 (stereo not given),30.6
9,O=S(=O)(CCNC1CCc2ncnn2C1)c1ccc(Cl)cc1 (stereo not given),21.5
10,O=C(CC1CC1)N1CCn2cc(Cn3cccn3)nc2C1,42.7
11,CN(C)C(=O)CCC[S+]([O-])Cc1cc(Cl)ccc1Cl (stereo not given),57.3
12,O=C(NCC1CC1)[C@H]1CC[C@@H]2[C@@H](CCN2Cc2nccs2)O1,46.1
13,CCC(=O)NCC1(O)CCC(C(C)(C)C)CC1 (stereo not given),-5.92
14,CCCN1CCC(CC(=O)NCc2cc(C)nn2C)CC1,22.3
15,CN(C(=O)c1ccc(-n2ncc(C#N)c2N)cc1)C1CCCC1,-8.11
16,CSCC(=O)NS(=O)(=O)c1ccc2c(c1)OCCO2,8.315
17,CN(Cc1ccco1)[C@@H]1CN(Cc2ccc(F)cc2)C[C@@H]2CCCO[C@@H]21,31.8
18,Fc1ccc(-c2nc(CNCCn3cccn3)cs2)cc1,4.02
19,CCn1cc(C(=O)Nc2ccccc2C(=O)OC)cn1,21.5
20,O=C1[C@H]2CN(c3ncccn3)C[C@H]2CN1Cc1ccncc1,4.71
21,Cc1cc(C)n(CC2CCCN2C(=O)c2cncnc2C)n1 (stereo not given),-2.1
22,Clc1ccc(CN2CCCCC2Cn2cncn2)c2ncccc12 (stereo not given),40.65
23,Nc1nnc(Cn2nnc(-c3ccccc3F)n2)s1,61.8
24,CC(C)c1ccc(CN2CCCC3(CC2)CN(C)C(=O)O3)cc1 (stereo not given),-58.7
25,COc1ccccc1C(=O)NS(=O)(=O)c1cncc(Br)c1,28.3
26,Cc1cc(C(=O)NCc2ccco2)nn1C,10.075
27,CCNC(=O)[C@@H]1CCCN1[C@@H](C(=O)NC)C1CC1,51.9
28,CN1CCC(N(Cc2ccco2)S(=O)(=O)c2cc(Br)ccc2Br)CC1,69.8

row,SMILES,INHIBITION [%]
1,CCc1cccc(N2CCC(NC(=O)CCNC(N)=O)CC2)c1,5.03
2,O=C(COC[C@H]1CC[C@H]2[C@H](CCN2c2ccccn2)O1)N1CCCC1,-37.4
3,CCOCC1CN(S(=O)(=O)N(C)C)Cc2cnn(C)c21 (stereo not given),33.5
4,Cc1cc(NC(=O)Cn2ncc(SCC(N)=O)c(Cl)c2=O)ccc1Br,49.7
5,CCc1nc2ccccc2c(=O)n1CC1(O)CCN(C(=O)C2CC2)CC1,18.3
6,Nc1ncnc2nc(C3CCN(C(=O)Cc4ccc(F)cc4)C3)ccc12 (stereo not given),-19.9
7,CC(=O)N1CCCC(c2ccnc(Nc3cnccn3)c2)C1 (stereo not given),-9
8,COc1ccc2cc(C3CN(C(=O)CCNC(C)=O)CCO3)ccc2c1 (stereo not given),81.9
9,Cc1cc(C(=O)N2CCC3(CCN3Cc3ccc(F)cc3)C2)no1 (stereo not given),-6.05
10,O=C(NC1CC1)[C@@H]1CCO[C@@H]2CCN(C3CCCC3)C[C@H]21,3.25
11,CC(C)c1nccn1Cc1cc(C(=O)NCC(F)(F)F)n[nH]1,94
12,CN(C(=O)c1ccc(Cl)cc1)C1CCN(c2ccccn2)CC1,3.73
13,O=C(c1ncccn1)N1C[C@H]2CCC[C@@]2(COc2ccccn2)C1,-15.1
14,NS(=O)(=O)CCN1CCN(c2ccccc2O)CC1,-24.7
15,O=C([C@@H]1CCO[C@@H]2CCN(CC3CCOCC3)C[C@H]21)N1CCCO1,34.4
16,COCCN1CCC2(CC1)CN(C(=O)N(C)C)c1ccc(C)cc12,26.2
17,COc1cccc(C(CO)NC(=O)Cc2cccc(C)c2)c1 (stereo not given),53.4
18,CCC(CC)NC(=O)c1ccc2nnc(C3CCN(C(C)=O)C3)n2c1 (stereo not given),50.7
19,CCCNC(=O)c1cc(-c2cnc(N3CCCC3)nc2)cn1C,64.9
20,CCn1cc(CN2CCC(CCC(=O)Nc3ccccc3Cl)CC2)cn1,49.5
21,Cc1cc(CN(CC(N)=O)CC(C)C)on1,43.2
22,Cc1cc(NC(N)=O)ccc1C(=O)N(C)C,61
23,Cc1cc(C(=O)N2CC[C@]3(C[C@@H](OCc4ccccn4)CO3)C2)c(C)o1,43.9
24,CC(C)(C)OC(=O)N1CCCc2ccc(NCc3ccon3)cc21,55.4
25,CCOc1ncccc1NC(=O)c1cccs1,-10.9
26,CNC(=O)[C@@]12CCC3(CCN(C(=O)C(C)C)CC3)[C@@H]1CN(S(C)(=O)=O)C2,26.3
27,COCC1CC2(CCN(Cc3cnn(C)c3)CC2)CN1C(C)C (stereo not given),37.5
